Screens: PubChem, ICCB-Longwood Screening Facility, Harvard Medical School
The entries come from a sample that favours hits as a whole.
VACV E9 pol inh: vaccinia E9 polymerase processive synthesis inhibitors, primary screen, biochemical, absorbance; Vaccinia virus DNA polymerase (E9) processive complex; in vitro processive DNA synthesis, absorbance read-out; hits give low values; normalized absorbance, % (no concentration beside the values); hit rate 0.94% among 46,000; AID 493162, 2011; in the data active means normalized absorbance mostly below about 85%, no sharp cut-off; inactive means mostly above about 86%
An asterisk follows results filed as active; ! = not active in a repeat.

SMILES	VACV E9 pol inh
Cc1cccc(NC(=O)Nc2cccc(C)c2)c1	105
O=C(CCC(=O)c1ccccc1)NCc1ccccc1	67*
Cc1cccc(C)c1Nc1nn2c(=O)c3ccccc3nc2s1	87
CCOC(=O)N1CCN(S(=O)(=O)c2ccccc2)CC1	100
CCOc1ccc2nc(NC(=O)C(CC)CC)sc2c1	98
CCCCCCCCCCCCCCCC[n+]1ccccc1	17*
CC1=NN(c2ccccc2)C(=O)/C1=C/c1cn(CC(O)CN2CCCCC2)c2ccccc12 (stereo unspecified)	32*
NC(N)=NC(=O)c1nc(Cl)c(N)nc1N	63*!
Cc1ccc(C)c(NCc2cn[nH]c2-c2ccc(Br)cc2)c1	102
O=C(NC1CC1)C1Cc2ccccc2CN1S(=O)(=O)c1ccc(F)cc1 (stereo unspecified)	99
O=C(OCCO)c1cccc2c1-c1ccccc1C2=O	74*
N#CC(=C1CCCC1)c1nc2ccccc2[nH]1	102
COc1ccc2nc(C)cc(SCC(=O)c3ccc(Cl)cc3)c2c1	98
O=C(O)Cn1cc(C(=O)C2CC2)c2ccccc21	89
O=S(=O)(c1ccc(Cl)cc1)c1cnn(S(=O)(=O)c2ccccc2)c1-c1ccc(Cl)cc1	100
NN(C(=O)C1CCCCC1)c1nc2ccccc2s1	100
COc1cc2cc3c4c(cc(OC)c(OC)c4c2cc1OC)CCN3C	66*
CCOC(=O)c1c(NC(C)=O)sc(Br)c1-c1ccc(C)cc1	89
CN(C)NC1=CC(=[N+]2CCCCC2)CC(C)(C)C1	98
CCN(CC)c1ccc(N2C(=O)/C(=C/c3ccccc3)SC2=S)cc1	101
Cc1cc(=O)[nH]c(/N=C(\N)Nc2ccccc2)n1	100
COC(=O)c1cccc(NC(N)=S)c1	97
OC(COCc1ccccc1)Cn1c2ccccc2c2ccccc21 (stereo unspecified)	94
CCN(CC)CCCn1c(-c2ccccc2)cn2c3ccccc3nc12	100
COC(=O)c1c(N)sc2c1CCCCC2	94
SMILES	VACV E9 pol inh
NCC12CC3CC(CC(C3)C1)C2	108
CCCCN1CCN(c2nc(-c3ccccc3)c3cc(C)ccc3n2)CC1	100
O=C(O)c1cccc(Oc2ccccc2)c1	93
Cc1ccc(/C=C/C(=O)N(C)Cc2ccccc2)o1	114
Clc1cccc(OCCN2CCN(c3ccccc3)CC2)c1	100
Cc1cc(C)cc(OC(=O)c2ccc(Oc3cc(Cl)cc(Cl)c3)o2)c1	103
CCc1ccc2oc(-c3ccc(OC)cc3)cc(=NCC(=O)O)c2c1	96
COc1ccc2cc3cc(C(=O)NCCN(C)C)oc3nc2c1	40*
CCOC(=O)[C@H]1NC(=O)C[C@H]1c1ccccc1	96
CC(=O)Nc1nc(C2CC2)cc(-c2ccccc2)c1C#N	85*
Cc1ccc(C)c(NC(=O)CC(NC2CCCCC2)C(=O)O)c1 (stereo unspecified)	99
C[C@@]1(CO)[C@H](O)CC[C@@]2(C)[C@H]1CC[C@H]1C[C@@H]3C[C@@]12CC[C@]3(O)CO	15*
CN(C)c1cccc(N2Cc3ccccc3C2=N)c1	107
O=C(N/C=C/n1cnc2cc(C(F)(F)F)ccc21)c1cccs1	107
O=C1CSC(=S)N1/N=C/c1cc(Br)cc(Br)c1O	81*
NC(=O)Cn1cc(/C=C2/C(=O)NC(=O)N(C3CCCCC3)C2=O)c2ccccc21	100
O=C(NC12CC3CC(CC(C3)C1)C2)N1CCC(CN2CCCCC2)CC1	108
C=CCc1cccc(C=NC(Cc2cnc[nH]2)C(=O)O)c1O (stereo unspecified)	101
c1ccc(CCn2c3ccccc3c3nc4ccccc4nc32)cc1	96
O=c1c2ccccc2c(C=NCc2cccnc2)c(O)n1-c1ccccc1C(F)(F)F	104
Cc1ccc(C=Nc2cc(Cl)ccc2O)o1	93
Cc1ccc(N)c(C(O)(C(F)(F)F)C(F)(F)F)c1	102
O=C(CSc1nc2ccccc2o1)N1CCNC1=O	104
CC1CCN(CCCNC(=O)c2ccc(/C=C3\Oc4ccccc4NC3=O)cc2)CC1	70*
Cc1ccc(-c2nc(N)oc2-c2ccc(C)cc2)cc1	96
SMILES	VACV E9 pol inh
COc1cc2[nH]c(=O)n(CCCC(=O)NC3CCCC3)c(=O)c2cc1OC	86
O=C(NCCO)c1cc2sc3ccccc3c2s1	106
CCSC1=C(C#N)C(=O)NC(C(C)C)S1 (stereo unspecified)	94
Cc1ccc(Nc2nc(N)nc(CN3CCC(Cc4ccccc4)CC3)n2)cc1	116
Cc1ccc(Cn2cc(CCC(=O)NC(C)C)c3ccccc32)cc1	89
Cc1ccnc(NC(=O)c2cc(-c3ccc(C)c(C)c3)n[nH]2)c1	92
COc1ccc2nc(-c3ccccc3)nc(N3CCCCC3)c2c1	105
Cc1cc(-c2ccccc2N)nc2ccccc12	99
O=C(O)CCc1nc(=S)[nH][nH]1	100
Cc1sc(/N=C/c2c[nH]c3ccccc23)c(C#N)c1C	92
O=C(OCc1cccs1)C1CC1	104
